Changes are numbered by the printed parent chain; changes in the protein carry UniProt numbers. Whole data set: some 16,000 sequences, median “ka relative to ugcaugu” near 0.0091, cut for the highest 2% near 0.032. The full list was thinned out, with the highest values kept by preference.
T1: RBFOX1 RRM (Homo sapiens, UniProt Q9NWB1 109-208)
T1 sequence: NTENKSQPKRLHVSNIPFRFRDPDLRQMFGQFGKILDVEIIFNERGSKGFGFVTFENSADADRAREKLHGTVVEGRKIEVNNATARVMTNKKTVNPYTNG

B1: UAACCGC (DNA:RNA)
RNA: GGGAGACCGGAAUUCAGAUUGUCCUAACCGCUUAAAUCCCGUCGUAGCCACCA
DNA 1: CAATCTGAATTCCGGTCTCCC
DNA 2: TGGTGGCTACGACGGGATT
B2: CAACUUU (DNA:RNA)
RNA: B1 RNA with U25C, C29U, G30U, C31U
DNA 1: CAATCTGAATTCCGGTCTCCC
DNA 2: TGGTGGCTACGACGGGATT
B3: UUGCAAU (DNA:RNA)
RNA: B1 RNA with A26U, A27G, C29A, G30A, C31U
DNA 1: CAATCTGAATTCCGGTCTCCC
DNA 2: TGGTGGCTACGACGGGATT
B4: CACCGUG (DNA:RNA)
RNA: B1 RNA with U25C, A27C, C29G, G30U, C31G
DNA 1: CAATCTGAATTCCGGTCTCCC
DNA 2: TGGTGGCTACGACGGGATT
B5: AGUCCAG (DNA:RNA)
RNA: B1 RNA with U25A, A26G, A27U, G30A, C31G
DNA 1: CAATCTGAATTCCGGTCTCCC
DNA 2: TGGTGGCTACGACGGGATT
B6: AGGCAGA (DNA:RNA)
RNA: B1 RNA with U25A, A26G, A27G, C29A, C31A
DNA 1: CAATCTGAATTCCGGTCTCCC
DNA 2: TGGTGGCTACGACGGGATT
B7: AGAGAAG (DNA:RNA)
RNA: B1 RNA with U25A, A26G, C28G, C29A, G30A, C31G
DNA 1: CAATCTGAATTCCGGTCTCCC
DNA 2: TGGTGGCTACGACGGGATT
B8: ACCGGGU (DNA:RNA)
RNA: B1 RNA with U25A, A26C, A27C, C28G, C29G, C31U
DNA 1: CAATCTGAATTCCGGTCTCCC
DNA 2: TGGTGGCTACGACGGGATT
B9: GGGUUGU (DNA:RNA)
RNA: B1 RNA with U25G, A26G, A27G, C28U, C29U, C31U
DNA 1: CAATCTGAATTCCGGTCTCCC
DNA 2: TGGTGGCTACGACGGGATT
B10: GGGUUUU (DNA:RNA)
RNA: GGGAGACCGGAAUUCAGAUUGUCCGGGUUUUUUAAAUCCCGUCGUAGCCACCA
DNA 1: CAATCTGAATTCCGGTCTCCC
DNA 2: TGGTGGCTACGACGGGATT
B11: GUCGGGU (DNA:RNA)
RNA: B10 RNA with G26U, G27C, U28G, U29G, U30G
DNA 1: CAATCTGAATTCCGGTCTCCC
DNA 2: TGGTGGCTACGACGGGATT
B12: GGAGUUU (DNA:RNA)
RNA: B10 RNA with G27A, U28G
DNA 1: CAATCTGAATTCCGGTCTCCC
DNA 2: TGGTGGCTACGACGGGATT
B13: GUCCGGG (DNA:RNA)
RNA: B1 RNA with U25G, A26U, A27C, C29G, C31G
DNA 1: CAATCTGAATTCCGGTCTCCC
DNA 2: TGGTGGCTACGACGGGATT
B14: CCGGGUU (DNA:RNA)
RNA: B10 RNA with G25C, G26C, U28G, U29G
DNA 1: CAATCTGAATTCCGGTCTCCC
DNA 2: TGGTGGCTACGACGGGATT
B15: GGGUUUG (DNA:RNA)
RNA: B10 RNA with U31G
DNA 1: CAATCTGAATTCCGGTCTCCC
DNA 2: TGGTGGCTACGACGGGATT
B16: CGGGUUU (DNA:RNA)
RNA: B10 RNA with G25C, U28G
DNA 1: CAATCTGAATTCCGGTCTCCC
DNA 2: TGGTGGCTACGACGGGATT
B17: GGGAGUU (DNA:RNA)
RNA: B10 RNA with U28A, U29G
DNA 1: CAATCTGAATTCCGGTCTCCC
DNA 2: TGGTGGCTACGACGGGATT
B18: GUUUGGG (DNA:RNA)
RNA: B10 RNA with G26U, G27U, U29G, U30G, U31G
DNA 1: CAATCTGAATTCCGGTCTCCC
DNA 2: TGGTGGCTACGACGGGATT
B19: GGGGAGU (DNA:RNA)
RNA: B10 RNA with U28G, U29A, U30G
DNA 1: CAATCTGAATTCCGGTCTCCC
DNA 2: TGGTGGCTACGACGGGATT
B20: UAAUAUG (DNA:RNA)
RNA: B1 RNA with C28U, C29A, G30U, C31G
DNA 1: CAATCTGAATTCCGGTCTCCC
DNA 2: TGGTGGCTACGACGGGATT
B21: AGGACGU (DNA:RNA)
RNA: B10 RNA with G25A, U28A, U29C, U30G
DNA 1: CAATCTGAATTCCGGTCTCCC
DNA 2: TGGTGGCTACGACGGGATT
B22: GAUCGUC (DNA:RNA)
RNA: B1 RNA with U25G, A27U, C29G, G30U
DNA 1: CAATCTGAATTCCGGTCTCCC
DNA 2: TGGTGGCTACGACGGGATT
B23: AUUACAA (DNA:RNA)
RNA: B1 RNA with U25A, A26U, A27U, C28A, G30A, C31A
DNA 1: CAATCTGAATTCCGGTCTCCC
DNA 2: TGGTGGCTACGACGGGATT
B24: CCUAUUU (DNA:RNA)
RNA: B10 RNA with G25C, G26C, G27U, U28A
DNA 1: CAATCTGAATTCCGGTCTCCC
DNA 2: TGGTGGCTACGACGGGATT
B25: CUUAUAA (DNA:RNA)
RNA: B10 RNA with G25C, G26U, G27U, U28A, U30A, U31A
DNA 1: CAATCTGAATTCCGGTCTCCC
DNA 2: TGGTGGCTACGACGGGATT
B26: CGGGUAA (DNA:RNA)
RNA: B10 RNA with G25C, U28G, U30A, U31A
DNA 1: CAATCTGAATTCCGGTCTCCC
DNA 2: TGGTGGCTACGACGGGATT
B27: CAGCGAG (DNA:RNA)
RNA: B1 RNA with U25C, A27G, C29G, G30A, C31G
DNA 1: CAATCTGAATTCCGGTCTCCC
DNA 2: TGGTGGCTACGACGGGATT
B28: GCGGGUU (DNA:RNA)
RNA: B10 RNA with G26C, U28G, U29G
DNA 1: CAATCTGAATTCCGGTCTCCC
DNA 2: TGGTGGCTACGACGGGATT
B29: CGGGGUU (DNA:RNA)
RNA: B10 RNA with G25C, U28G, U29G
DNA 1: CAATCTGAATTCCGGTCTCCC
DNA 2: TGGTGGCTACGACGGGATT
B30: GGGGUUU (DNA:RNA)
RNA: B10 RNA with U28G
DNA 1: CAATCTGAATTCCGGTCTCCC
DNA 2: TGGTGGCTACGACGGGATT
B31: CGGGGGU (DNA:RNA)
RNA: B10 RNA with G25C, U28G, U29G, U30G
DNA 1: CAATCTGAATTCCGGTCTCCC
DNA 2: TGGTGGCTACGACGGGATT
B32: GCGGGGU (DNA:RNA)
RNA: B10 RNA with G26C, U28G, U29G, U30G
DNA 1: CAATCTGAATTCCGGTCTCCC
DNA 2: TGGTGGCTACGACGGGATT
B33: GGGGGUU (DNA:RNA)
RNA: B10 RNA with U28G, U29G
DNA 1: CAATCTGAATTCCGGTCTCCC
DNA 2: TGGTGGCTACGACGGGATT
B34: GGUUUUU (DNA:RNA)
RNA: B10 RNA with G27U
DNA 1: CAATCTGAATTCCGGTCTCCC
DNA 2: TGGTGGCTACGACGGGATT
B35: GGGGGGU (DNA:RNA)
RNA: B10 RNA with U28G, U29G, U30G
DNA 1: CAATCTGAATTCCGGTCTCCC
DNA 2: TGGTGGCTACGACGGGATT
B36: CCGGGGU (DNA:RNA)
RNA: B10 RNA with G25C, G26C, U28G, U29G, U30G
DNA 1: CAATCTGAATTCCGGTCTCCC
DNA 2: TGGTGGCTACGACGGGATT

Biological target: T1, RBFOX1 RRM
Assay: EMSA; HiTS-Eq, 1 nM pool, 10 min; buffer printed only for the single-RNA assays: 10 mM Tris pH 7.5, 150 mM NaCl, 3.4 mM EDTA, 0.001% NP-40, 30 C
Settings: tags: His6 N-terminal (pET28a); label: 5' 32P
Procedure, shortened: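 Purified RbFox RRM, wild type or mutant, was incubated for 10 min in 50 µL with 1 nM of a 5′-radiolabelled RNA pool carrying 7 randomized nucleotides, whose flanks were annealed to DNA oligonucleotides, over a series of increasing protein concentrations. Unbound RNA was resolved on 8% native PAGE, cut out, reverse-transcribed, barcoded by PCR and sequenced on an Illumina HiSeq 2500. Relative association constants were derived from changes in read counts for each RNA species versus the control reaction and normalised to the cognate motif.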

For B1, which binding signal is on record?
The binding signal was 0.0039 KA relative to UGCAUGU.

B2 was tested. Which binding signal did it give?
Its binding signal is 0.000994 KA relative to UGCAUGU.

For B3, which binding signal is on record?
Its binding signal is 0.0162 KA relative to UGCAUGU.

Which binding signal does the source give for B4 here?
Its binding signal is 0.0057 KA relative to UGCAUGU.

For B5, which binding signal is on record?
The binding signal was 0.00711 KA relative to UGCAUGU.

Which binding signal does the source give for B6 here?
The binding signal was 0.00971 KA relative to UGCAUGU.

Which binding signal does the source give for B7 here?
Its binding signal is 0.00984 KA relative to UGCAUGU.

Which binding signal does the source give for B8 here?
The binding signal was 0.013 KA relative to UGCAUGU.

For B9, which binding signal is on record?
The binding signal was 0.0284 KA relative to UGCAUGU.

With B10 as the binder, how does the binding signal read?
Its binding signal is 0.0323 KA relative to UGCAUGU.

How did the binding signal turn out when B11 was run?
The binding signal was 0.0137 KA relative to UGCAUGU.

With B12 as the binder, how does the binding signal read?
The binding signal was 0.0247 KA relative to UGCAUGU.

B13 was tested. Which binding signal did it give?
The binding signal was 0.00708 KA relative to UGCAUGU.

With B14 as the binder, how does the binding signal read?
The binding signal was 0.0196 KA relative to UGCAUGU.

B15 was tested. Which binding signal did it give?
Its binding signal is 0.0349 KA relative to UGCAUGU.

Which binding signal does the source give for B16 here?
Its binding signal is 0.0393 KA relative to UGCAUGU.

Which binding signal does the source give for B17 here?
Its binding signal is 0.0324 KA relative to UGCAUGU.

How did the binding signal turn out when B18 was run?
The binding signal was 0.0128 KA relative to UGCAUGU.

Which binding signal does the source give for B19 here?
The binding signal was 0.0316 KA relative to UGCAUGU.

How did the binding signal turn out when B20 was run?
Its binding signal is 0.0114 KA relative to UGCAUGU.

B21 was tested. Which binding signal did it give?
Its binding signal is 0.0265 KA relative to UGCAUGU.

For B22, which binding signal is on record?
The binding signal was 0.0199 KA relative to UGCAUGU.

How did the binding signal turn out when B23 was run?
The binding signal was 0.000272 KA relative to UGCAUGU.

B24 was tested. Which binding signal did it give?
The binding signal was 0.00115 KA relative to UGCAUGU.

Which binding signal does the source give for B25 here?
The binding signal was 0.00174 KA relative to UGCAUGU.

For B26, which binding signal is on record?
The binding signal was 0.0192 KA relative to UGCAUGU.

How did the binding signal turn out when B27 was run?
Its binding signal is 0.00935 KA relative to UGCAUGU.

How did the binding signal turn out when B28 was run?
The binding signal was 0.0192 KA relative to UGCAUGU.

Which binding signal does the source give for B29 here?
The binding signal was 0.0339 KA relative to UGCAUGU.

How did the binding signal turn out when B30 was run?
Its binding signal is 0.046 KA relative to UGCAUGU.

With B31 as the binder, how does the binding signal read?
The binding signal was 0.0227 KA relative to UGCAUGU.

For B32, which binding signal is on record?
The binding signal was 0.0285 KA relative to UGCAUGU.

How did the binding signal turn out when B33 was run?
Its binding signal is 0.0471 KA relative to UGCAUGU.

With B34 as the binder, how does the binding signal read?
Its binding signal is 0.00799 KA relative to UGCAUGU.

With B35 as the binder, how does the binding signal read?
Its binding signal is 0.0254 KA relative to UGCAUGU.

With B36 as the binder, how does the binding signal read?
Its binding signal is 0.0122 KA relative to UGCAUGU.

Source: publication PMC9911399, “Two distinct binding modes provide the RNA-binding protein RbFox with extraordinary sequence specificity”
